Test results taken from PubChem BioAssay AID1159580 (chemical genetic matrix, 2015).
Among all 5,500 compounds or so, about 2,000 (36%) were called active. Another 18% or so got no clear call; they are omitted. This is one part of the list. Unmarked numbers belong to inactive results. Cut-off read from the data, not from the text of the source: active = normalized growth mostly below about 0.91 (no sharp cut-off); inconclusive = no clear call, values can overlap the other calls; inactive = mostly above about 0.92.

Experiment: chemical genetic growth profiling, strain panel (AID 1159580);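 note: tested at 20 µM; growth read once vehicle control cultures reached saturation at 30 °C; 1 = growth at the plate median or of vehicle wells; lower values mean less growth of the strain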
Settings: growth OD

C[C@@H]1CC[C@H]2[C@@H](C)C(O)O[C@@H]3O[C@@]4(C)CC[C@@H]1[C@]32OO4 (stereo partly specified)
normalized growth (S. cerevisiae deletion strains, locus YNL071W, strain lat1, stronger effect = lower value): 0.167 (active)
normalized growth (S. cerevisiae deletion strains, locus YNL128W, strain TEP1, stronger effect = lower value): 0.167 (active)
normalized growth (S. cerevisiae deletion strains, locus YNL153C, strain GIM3, stronger effect = lower value): 0.285 (active)
normalized growth (S. cerevisiae deletion strains, locus YNL183C, strain NPR1, stronger effect = lower value): 0.266 (active)
normalized growth (S. cerevisiae deletion strains, locus YNL209W, strain ssb2, stronger effect = lower value): 0.195 (active)
normalized growth (S. cerevisiae deletion strains, locus YNL233W, strain BNI4, stronger effect = lower value): 0.292 (active)
normalized growth (S. cerevisiae deletion strains, locus YNL248C, strain rpa49, stronger effect = lower value): 0.384 (active)
normalized growth (S. cerevisiae deletion strains, locus YNL250W, strain rad50, stronger effect = lower value): 0.508 (active)
normalized growth (S. cerevisiae deletion strains, locus YNL271C, strain bni1, stronger effect = lower value): 0.505 (active)
normalized growth (S. cerevisiae deletion strains, locus YNL298W, strain CLA4, stronger effect = lower value): 0.298 (active)
normalized growth (S. cerevisiae deletion strains, locus YNL307C, strain MCK1, stronger effect = lower value): 0.125 (active)
normalized growth (S. cerevisiae deletion strains, locus YNL322C, strain KRE1 (second series), stronger effect = lower value): 0.493 (active)
normalized growth (S. cerevisiae deletion strains, locus YNL322C, strain KRE1, stronger effect = lower value): 0.349 (active)
normalized growth (S. cerevisiae deletion strains, locus YNR049C, strain mso1, stronger effect = lower value): 0.412 (active)
normalized growth (S. cerevisiae deletion strains, locus YNR052C, strain pop2, stronger effect = lower value): 0.788 (active)
normalized growth (S. cerevisiae deletion strains, locus YOL006C, strain TOP1, stronger effect = lower value): 0.16 (active)
normalized growth (S. cerevisiae deletion strains, locus YOL012C, strain htz1): 0.255
normalized growth (S. cerevisiae deletion strains, locus YOL147C, strain pex11, stronger effect = lower value): 0.256 (active)
normalized growth (S. cerevisiae deletion strains, locus YOR001W, strain rrp6, stronger effect = lower value): 0.287 (active)
normalized growth (S. cerevisiae deletion strains, locus YOR061W, strain CKA2, stronger effect = lower value): 0.475 (active)
normalized growth (S. cerevisiae deletion strains, locus YOR069W, strain VPS5, stronger effect = lower value): 0.564 (active)
normalized growth (S. cerevisiae deletion strains, locus YOR070C, strain gyp1, stronger effect = lower value): 0.277 (active)
normalized growth (S. cerevisiae deletion strains, locus YOR080W, strain dia2, stronger effect = lower value): 0.431 (active)
normalized growth (S. cerevisiae deletion strains, locus YOR083W, strain WHI5, stronger effect = lower value): 0.3 (active)
normalized growth (S. cerevisiae deletion strains, locus YOR106W, strain vam3, stronger effect = lower value): 0.288 (active)
normalized growth (S. cerevisiae deletion strains, locus YOR136W, strain idh2, stronger effect = lower value): 0.321 (active)
normalized growth (S. cerevisiae deletion strains, locus YOR144C, strain elg1, stronger effect = lower value): 0.449 (active)
normalized growth (S. cerevisiae deletion strains, locus YOR184W, strain ser1, stronger effect = lower value): 0.131 (active)
normalized growth (S. cerevisiae deletion strains, locus YOR231W, strain MKK1, stronger effect = lower value): 0.37 (active)
normalized growth (S. cerevisiae deletion strains, locus YOR265W, strain rbl2, stronger effect = lower value): 0.327 (active)
normalized growth (S. cerevisiae deletion strains, locus YOR270C, strain vph1, stronger effect = lower value): 0.187 (active)
normalized growth (S. cerevisiae deletion strains, locus YOR290C, strain snf2, stronger effect = lower value): 0.302 (active)
normalized growth (S. cerevisiae deletion strains, locus YOR316C, strain cot1, stronger effect = lower value): 0.433 (active)
normalized growth (S. cerevisiae deletion strains, locus YPL051W, strain arl3, stronger effect = lower value): 0.374 (active)
normalized growth (S. cerevisiae deletion strains, locus YPL055C, strain LGE1, stronger effect = lower value): 0.331 (active)
normalized growth (S. cerevisiae deletion strains, locus YPL078C, strain atp4, stronger effect = lower value): 0.248 (active)
normalized growth (S. cerevisiae deletion strains, locus YPL106C, strain sse1, stronger effect = lower value): 0.263 (active)
normalized growth (S. cerevisiae deletion strains, locus YPL240C, strain hsp82, stronger effect = lower value): 0.313 (active)
normalized growth (S. cerevisiae deletion strains, locus YPL241C, strain CIN2, stronger effect = lower value): 0.323 (active)
normalized growth (S. cerevisiae deletion strains, locus YPL256C, strain CLN2, stronger effect = lower value): 0.419 (active)
normalized growth (S. cerevisiae deletion strains, locus YPR119W, strain clb2, stronger effect = lower value): 0.424 (active)
normalized growth (S. cerevisiae deletion strains, locus YPR141C, strain kar3, stronger effect = lower value): 0.494 (active)
normalized growth (S. cerevisiae deletion strains, locus YPR163C, strain tif3, stronger effect = lower value): 0.314 (active)
normalized growth (S. cerevisiae deletion strains, locus YPR167C, strain met16, stronger effect = lower value): 0.386 (active)
normalized growth (S. cerevisiae deletion strains, strain wtn01, stronger effect = lower value): 0.249 (active)
normalized growth (S. cerevisiae strains, strain wild type, stronger effect = lower value): 0.27 (active)
